Most compounds without a hit are left out; they make up all but 1.4% or so of the library.
MenB inh: inhibitors of Mycobacterium tuberculosis MenB enzyme; P9WNP5; MenB enzyme assay, absorbance read-out; inhibition, % (concentration not given with the values); 100,000 compounds, 0.43% hits; in the data active = inhibition above about 21%, passing the limit was not always enough
Mtb MbtI inh: MbtI salicylate synthase inhibition; P9WFX0; purified MbtI enzyme, fluorescence intensity read-out; inhibition, % (no concentration beside the values); 100,000 compounds, 0.89% hits; in the data active = inhibition mostly above about 56%, no sharp cut-off; inactive = mostly below about 77%
Target sequence (P9WFX0 whole entry, looked up): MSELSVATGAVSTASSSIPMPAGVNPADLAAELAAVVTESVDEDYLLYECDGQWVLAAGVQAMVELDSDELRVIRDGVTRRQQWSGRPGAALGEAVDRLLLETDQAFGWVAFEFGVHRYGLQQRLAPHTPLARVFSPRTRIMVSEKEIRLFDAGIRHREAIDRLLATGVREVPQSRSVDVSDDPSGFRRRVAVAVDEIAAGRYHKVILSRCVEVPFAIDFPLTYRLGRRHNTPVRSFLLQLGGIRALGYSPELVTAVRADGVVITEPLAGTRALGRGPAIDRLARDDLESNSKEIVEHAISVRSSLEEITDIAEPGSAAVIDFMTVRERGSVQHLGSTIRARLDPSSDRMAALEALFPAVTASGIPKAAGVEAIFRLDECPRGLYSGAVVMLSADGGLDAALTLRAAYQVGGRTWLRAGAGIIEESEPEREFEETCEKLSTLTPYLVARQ
AID504770: E. coli YBA685 growth inhibition, screen for V. cholerae RctB inhibitors; E. coli YBA685 rctB-dependent plasmid, OD600 growth, 3 h; hits give low values; z-score (no concentration beside the values); 130,000 compounds, 0.27% hits; AID 504770; in the data active = z-score below about -2, passing the limit was not always enough
Polio RdRp inh: poliovirus RNA polymerase inhibition; % elongation, % (compound at 16.7 µg/mL); 150,000 compounds, 0.66% hits; poliovirus polymerase elongation, fluorescence polarization; hits give low values; in the data active = % elongation below about 90%
* hit, by the source's call; · = no result shown; ! = not active in a repeat.

SMILES	MenB inh	Mtb MbtI inh	AID504770	Polio RdRp inh
C/C(=N\O)c1ccccc1Cl	·	·	-1.2	·
COc1cc(C(=O)Sc2ccc(Cl)cc2)cc(OC)c1OC	-28	·	2.7	84*
S=c1[nH]c2c(s1)sc1ccccc12	-83	91*	0.45	102
CCOC(=O)c1nn(-c2ccc(OC)cc2)c(=O)c(C#N)c1C	·	-12	-0.75	·
CCOC(=O)CSc1nn(C)c(=S)s1	·	25	1.2	·
[N-]=C=C1C(=O)N(CCc2ccccc2)C(=O)[C@H]([n+]2ccccc2)[C@H]1c1ccc(Cl)cc1	-1	·	0.5	69*
c1ccc(-c2cnc3nonc3n2)cc1	-1	·	-3*	85
O=C(O)CCN1C(=O)Cc2ccccc2C1=O	-25	6	-0.85	22*
FC(F)(F)c1nc(NCCc2ccccn2)c2ccccc2n1	-5	-10	-1.2	100
Cc1ccccc1NC(=O)c1sc2nc3c(cc2c1N)CN(Cc1ccccc1)CC3	·	·	·	107
Cc1cc(C)nc(SCC(N)=O)n1	46*	-11	-0.75	101
CCCc1cc(=O)oc2cc(O)cc(O)c12	·	·	-0.85	·
Clc1ccc(C2=NNC(=NCc3ccc4c(c3)OCO4)SC2)cc1	-29	47	-0.7	85*
O=C1CSc2nnc(Cn3nnc4ccccc43)n2N1	3	87*	0.5	97
CSc1nc(-c2ccccc2)c(C#N)c(N(C)C2CCCCC2)n1	-7	-10	-1.6	102
COc1ccc2c(c1)cc1n2CCN2CCN=C12	-3	-2	-0.2	100
CC(C)Cn1cc(NC(=O)NCc2ccc(Cl)cc2)c2ccccc2c1=O	·	·	·	106
O=C(Cn1c(C(=O)NCc2ccco2)cc2sccc21)c1ccccc1	24*	12	1.1	104
CC1CCN(C(=O)c2ccc(C(C)(C)C)cc2)CC1	2	·	-0.1	98
CCc1ccc(CNCc2cccs2)cc1	-51	-13	-1.2	105
COc1ccc2[nH]c3c(=O)n(CCC(=O)NCCc4ccc(OC)c(OC)c4)c(=S)[nH]c3c2c1	-22	-2	-1.2	103
CC(OC(=O)C1=NNC(=O)CC1)C(=O)Nc1nc(-c2ccccc2)cs1 (stereo not given)	-13	6	-0.1	104
CN1CCC2(CC1)N=C(c1ccccc1)C(=S)N2	-23	15	-0.35	101
CC(C)NCC(O)COc1ccc2ccccc2c1 (stereo not given)	·	·	0.4	·
Clc1ccc(C2=CSc3nnc(Cc4ccccc4)n3N2)cc1	·	·	0.1	·
SMILES	MenB inh	Mtb MbtI inh	AID504770	Polio RdRp inh
Clc1ss/c(=N\c2ccccn2)c1Cl	-19	·	0.3	87*
CC(C)C(=O)NCCc1c[nH]c2ccccc12	-9	-24	-0.5	101
Cc1nc(-c2ccc(C(=O)O)cc2)cs1	28*	20	1.9	103
Cc1cc(C)c2c(N)c(C3=NC(C)(C)Cc4ccccc43)sc2n1	-12	·	-0.65	107
O=C(O)COc1ncnc2ccccc12	27*	10	0.8	104
O=C(NCCN1CCOCC1)c1nc(-c2ccc(Cl)cc2)n2c1CCCCC2	-12	4	-2.6*	103
CSC1=NCCCN1S(=O)(=O)c1ccc(Cl)cc1	·	·	-1.1	·
CN(C)C(=O)CCCc1nc(-c2ccc(Cl)cc2)no1	-18	-8	-2.4*	104
CN=C1c2c(C)c3cc(OC)ccc3n2CCN1C	8	-75	0.5	104
COc1cc2nc(C)n(C(=S)S)c2cc1OC	-25	10	0.6	78*
CCN(CC1COc2ccccc2O1)C(=O)c1ccc2c(c1)SC1=NS(=O)(=O)CCN12 (stereo not given)	-33	7	1.2	84*
O=C(Cc1nc2ccccc2[nH]1)Oc1ccccc1	7	·	-1.6	75*
N#Cc1ccccc1N1C(=O)C=CC1=O	·	·	-3.5*	·
C=CCc1cccc(C=Nc2ccc(Br)cc2)c1O	·	·	-1.4	·
Cn1nnnc1SCC(=O)Nc1ccc(C(=O)Nc2ccc3c(c2)OC2(CCCC2)O3)cc1	-10	32	1.5	103
CC1C(=O)C2(CCCCC2)C(=O)OC1c1ccccc1 (stereo not given)	-8	·	0.4	108
COC(=O)C1=C(C)N(C)C(=O)N(C)C1c1ccc(O)cc1 (stereo not given)	21	9	-0.3	101
CCCNC(=O)Nc1cn(CC(C)C)c(=O)c2ccccc12	1	120	-0.9	16*
COc1ccc(S(=O)Cc2ccc(C(=O)NCCN(C)C)o2)cc1 (stereo not given)	6	6	0	103
Cc1ccccc1N1CC(c2nnc(NC(=O)c3ccco3)s2)CC1=O (stereo not given)	·	·	·	82*
